From publication PMC5540273 (PLoS ONE, 2017) come the findings set out here.

Broadly, the Kd is a measure of binding affinity in units of concentration. The low end stands for tighter binding, the high end for weaker binding.
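Also: kd values determined as follow-up on hits from a single-replicate KINOMEscan panel screen.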

One experiment relates to CSNK2A2.
As to `COc1ccccc1CNC(=O)c1cc(C(=O)c2ccccc2C)c[nH]1` [GSK364507], binding was put at a Kd of 5100 nM. Same read-out and setting: the figure for `Clc1cc(Cl)cc(Nc2ccnc(Nc3cc(Cl)cc(Cl)c3)n2)c1` [GSK175726] is over 10000 nM; for `COc1cc2ncnc(Nc3ccc4nc(-c5ccccc5)[nH]c4c3)c2cc1OC.Cl` [GW282450] it is over 10000 nM. Turning to `Nc1ncnc2[nH]c(-c3ccccc3)nc12` [AH5015], binding was characterised by a dissociation constant (Kd) of 1100 nM.

`Cc1cccc(-c2nc(Nc3ccc4[nH]ncc4c3)c3ccccc3n2)n1` [GW857175] yielded a Kd of 42 nM. The same measure, in the same setting: the same measure for `Fc1cc(Cl)ccc1Nc1ccnc2cc(-c3ccc(CN4CCCCC4)o3)ccc12` [GW560116]: over 10000 nM.

Another experiment relates to DDR1.
`CC(=O)Nc1nc2cnc(Nc3cc(NC(=O)c4cccc(CCC#N)c4)ccc3C)nc2s1` displayed a Kd of over 10000 nM.

`Cl.O=C(Nc1cccc(-c2nn3ncccc3c2-c2ccnc(Nc3cccnc3)n2)c1)c1c(F)cccc1F` [GSK312879] had a Kd of 140 nM. For `Cc1cccc(-c2nc(-c3ccc(S(C)(=O)=O)cc3)sc2-c2ccnc(NCCc3ccccc3)c2)c1`, the Kd is 230 nM. Still for that read-out and setting: the same measure for `COC(=O)c1c(-c2ccccc2)c2cc(C(=O)O)ccc2c(=O)n1Cc1ccccc1`: 160 nM. Same read-out and setting: the figure for `Cc1ccc(NC(=O)Nc2cc(C(C)(C)C)nn2-c2ccccc2)cc1` [GSK1014915] is 1300 nM; for `O=C(Nc1ccccc1)Nc1cccc(Oc2ccc3nccn3n2)c1` it is 24 nM. Consider `Cc1ccc(NC(=O)Nc2cccc(Cl)c2)cc1-c1ccc(C(=O)Nc2ccncc2)cc1` [GSK1398468], for which the Kd worked out at 76 nM. On to `COC(=O)c1c(-c2ccccc2)c2cc(OC)ccc2c(=O)n1Cc1ccccc1`, for which the Kd was determined as 280 nM.
